About 70 (0.3%) of roughly 24,000 compounds were called active. Only a selection was taken, and actives are over-represented in it overall. Unmarked numbers belong to inactive results. No stated cut-off is given here; in the data, active means inhibition above about 30%; inconclusive means no clear call, values can overlap the other calls; inactive means below that.
Each molecule was assayed against N-formyl peptide receptor 2 (Homo sapiens) (UniProt P25090) (assay: human FPRL1 ligands by binding competition, primary screen, cell-based, FPR counter-screen, flow cytometry (AID 441;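 further: 0% = buffer alone and 100% = receptor blocker peptide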)). Conditions: FPRL1-expressing cells, fluorescent ligand binding inhibition, stronger effect = higher value, concentration not given here.
N-formyl peptide receptor 2 (Homo sapiens), sequence (P25090 whole entry, looked up): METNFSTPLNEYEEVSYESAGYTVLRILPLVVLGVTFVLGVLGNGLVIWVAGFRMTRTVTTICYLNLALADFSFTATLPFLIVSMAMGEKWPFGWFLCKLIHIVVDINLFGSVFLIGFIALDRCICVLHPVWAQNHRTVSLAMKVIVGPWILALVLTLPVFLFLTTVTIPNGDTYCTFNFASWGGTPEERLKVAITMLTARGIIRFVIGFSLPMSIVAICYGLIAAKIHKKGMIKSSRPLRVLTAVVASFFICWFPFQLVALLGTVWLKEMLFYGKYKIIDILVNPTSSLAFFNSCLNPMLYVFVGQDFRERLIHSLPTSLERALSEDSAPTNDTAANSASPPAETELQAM

Structure (SMILES)	inhibition
COc1ccc(OC)c(NC(=O)CC(Cc2ccccc2OC)C(=O)O)c1 (centres undefined)	9.6%
O=C(C1=C(O)C(=O)N(Cc2ccccc2)C1c1cccnc1)c1ccco1 (centres undefined)	1.3%
CC(C)C[C@H](NC(=O)Nc1cccc(C(F)(F)F)c1)C(=O)O	2.8%
CCOC(=O)CNC(=O)CN1C(=O)CCSc2ccccc21	-6.4%
O=C1C(=O)N(CCN2CCOCC2)C(c2ccccn2)/C1=C(/O)c1ccc(Cl)cc1 (centres undefined)	-6.2%
CCOc1ccc(C(CC(=O)O)NC(=O)COc2ccccc2)cc1 (centres undefined)	0.6%
CCOC(=O)N1CCN(C(=O)c2cnc3n(c2=O)CCS3)CC1	-0.5%
O=c1c2ccccc2[nH]c(=S)n1CCN1CCC(=C(c2ccc(F)cc2)c2ccc(F)cc2)CC1	-11%
Cc1cc(C)c2c(n1)nn1c(N3CCN(c4cccc(Cl)c4)CC3)cc(C)nc21	1.1%
CCOC(=O)C1C(=O)C=C(c2ccc(OC)cc2)CC1c1ccco1 (centres undefined)	-6.4%
O=C(CN1CCN(c2ccccc2F)CC1)c1ccc2c(c1)OCO2	-9.1%
COCCCN(C(=O)Cn1ncc2c(=O)oc3ccc(C)cc3c21)C(C)c1ccncc1 (centres undefined)	-4.1%
CCOc1ccc2c(=O)c(-c3ccc4c(c3)OCCCO4)c(C)oc2c1	-9.1%
Cc1ccccc1CSc1nnc(Cn2c(=O)sc3ccccc32)n1C	5.5%
COc1ccc(CC(=O)Nc2ccc(-c3nnc(-c4ccc(C)cc4)o3)cc2)cc1	51.1% (active)
O=C(Cn1nc(Cc2cccnc2)c2ccccc2c1=O)NCC1COc2ccccc2O1 (centres undefined)	-7.3%
CCOC(=O)c1ccn(-c2nc(-c3ccco3)cc(C(F)(F)F)n2)n1	2.5%
CCOC(=O)C1CCN(C(=O)C2CCN(S(=O)(=O)c3c(C)noc3C)CC2)CC1	10.6%
Cc1nnc(SCCCn2c(N3CCCCC3)nc3c2c(=O)[nH]c(=O)n3C)s1	0.8%
CCN(CC)C(=O)CCC(=O)Nc1ccc(C(=O)OC)cc1	4.2%
c1cc(-c2nn[nH]n2)ccc1CN1CCCCC1	-4.3%
COc1cccc(CN2C(=O)CCC2(C)C(=O)NC2CCCCCC2)c1 (centres undefined)	7.7%
COc1ccc(/C(O)=C2\C(=O)C(=O)N(Cc3ccco3)C2c2ccc(OC)cc2OC)cc1 (centres undefined)	26.8%
COC(=O)c1cn(C)c2ccc(S(=O)(=O)N3CC(C)CC(C)C3)cc2c1=O (centres undefined)	8.5%

Structure (SMILES)	inhibition
CCOC(=O)C1CCCN(Cc2nc(N)nc(Nc3ccc(C)cc3)n2)C1 (centres undefined)	-0.4%
Cc1cc(C)cc(N(CC(=O)NCC2CCCO2)S(=O)(=O)c2c(C)noc2C)c1 (centres undefined)	3.6%
CCOc1ccc(-c2nnn(CC(=O)N3CCN(c4ccc(F)cc4)CC3)n2)cc1OCC	-1.6%
O=C1NC2(CCCCC2)N=C1c1ccccc1	-5.4%
COc1ccc(NS(=O)(=O)c2ccc(NC(C)=O)cc2)cc1OC	6%
Cc1c(NC(=O)C(C)OC(=O)c2cc3c4ccccc4n(C)c3s2)c(=O)n(-c2ccccc2)n1C (centres undefined)	0.1%
CCOc1ccccc1NC(=O)C1CCN(S(=O)(=O)c2c(C)nn(C)c2C)CC1	-6.7%
Cc1ccc(-n2nc3cc(Cl)c(NC(=O)c4ccco4)cc3n2)cc1	-4.7%
C/C(=N\O)C1(C)N(O)C(C)(C)C(c2ccc(Br)cc2)=[N+]1[O-] (centres undefined)	1.1%
CCOC(=O)c1ccc(-n2c(C)nc3c(cnn3-c3ccccc3C)c2=O)cc1	-6%
CCOc1ccc(OCC)c(NC(=O)CN(C)S(=O)(=O)c2cccc3nsnc23)c1	-4.8%
Cc1cccc(NC(=O)CSc2nnc(NC(=O)CN3CCOCC3)s2)c1	8.7%
Cc1c2cnn(-c3ccccc3)c(=O)c2c(C)n1CCCC(=O)N1CCN(C)CC1	0%
CC1(C)CC(O)C(CCC(O)c2ccccc2)C(C)(C)N1 (centres undefined)	6.7%
CC1=Nn2c(nnc2-c2ccccc2)SC1	4.7%
CCOC(=O)c1oc2c(CN3CCN(C)CC3)c(O)ccc2c(=O)c1-c1ccc(Br)cc1	-3%
O=C(Cc1nn[nH]n1)NCCC1=CCCCC1	3.2%
CCn1cc(C(=O)NC2CCCCCC2)c(=O)c2cc(S(=O)(=O)N3CCCCC3)ccc21	-5.2%
CCOc1cccc(-c2nnc3sc(COc4ccc(OC)cc4)nn23)c1	-1%
Cc1cccc(Nc2ccccc2C(=O)NCc2ccco2)c1C	34.3% (active)
c1ccc(CCn2nnnc2CN2CCN(C3CCCC3)CC2)cc1	-2.3%
CCOC(=O)c1cccc(NC(=O)CN(c2ccc(C)cc2)S(=O)(=O)c2c(C)noc2C)c1	-3%
COc1cc(C2C(C(=O)Nc3ccc(F)cc3)=C(C)Nc3nc(CCCO)nn32)cc(OC)c1OC (centres undefined)	-2.7%
Cc1ccc(Nc2cc(=O)n(C3CCCCC3)c(=O)[nH]2)cc1C	-0.5%

Structure (SMILES)	inhibition
CCC1=C(C(=O)OC)C(c2cc(OC)ccc2OC)C(C#N)=C(N)O1 (centres undefined)	-1.1%
CC(=O)c1c(C)[nH]c(C(=O)NCCCN2CCCC2)c1C	2.2%
CC(C)COC(=O)C1C2C=CC3(CN(C(C)c4ccc(Br)cc4)C(=O)C13)O2 (centres undefined)	17.2%
Cc1cccc(N2CCN(C(=O)c3cc4c(=O)[nH]c5ccccc5c4n3C)CC2)c1C	-5%
O=C1CC(c2cccc(F)c2)C2=C(CCCC2=O)N1 (centres undefined)	4.1%
O=C(NCCCN1CCN(Cc2ccccc2)CC1)C1CCN(S(=O)(=O)N2CCCC2)CC1	2%
COc1cccc(NC(=O)C2CCCN2C(=O)OCc2ccccc2)c1 (centres undefined)	0.3%
CCCCOC(=O)Nc1nccs1	-2.9%
Clc1ccc(Cc2nn3c(-c4ccncc4)nnc3s2)cc1	54.5% (active)
O=C(CC(NCCN1CCOCC1)C(=O)O)Nc1cccc(Cl)c1 (centres undefined)	4.9%
Fc1ccccc1C(c1nnnn1Cc1ccc2c(c1)OCO2)N1CCN(Cc2ccccc2)CC1 (centres undefined)	10.3%
Cc1ccc(NC(=O)CN(C)S(=O)(=O)c2cnc[nH]2)cc1C	-2.5%
O=C(Nc1cccc(OCC(=O)N2CCOCC2)c1)C1CCCCC1	-0.9%
CCOC(=O)n1c(SCC(=O)N(CC)CC)nc2ccccc21	-1.8%
Cn1c(=O)cc(SCC(=O)N2CCN(C(=O)c3ccco3)CC2)c2ccccc21	-1.6%
C=CCNC(=O)CSc1nc2sc(C)c(C)c2c(=O)[nH]1	-8.9%
Cc1ccc(S(=O)(=O)N2C3C=CC(C3)C2C(=O)O)cc1 (centres undefined)	0.9%
CCCNC(=O)C1CC(=O)N(c2ccc(OCC(=O)Nc3cccc(C)c3C)cc2)C1 (centres undefined)	-4.6%
CN(Cc1ccccc1)C(=O)CCNC(=O)Cn1cnc2ccccc2c1=O	-4.8%
CC(C)Cc1cc(C(=O)Nc2cc(Br)ccc2O)no1	-1.4%
COc1cccc(C(CC(=O)NCCN2CCOCC2)NS(=O)(=O)c2ccc(C)cc2)c1OC (centres undefined)	0.8%
Cn1c(=O)[nH]c(=O)c2c1nc(CN(Cc1ccccc1)Cc1ccccc1)n2CCN1CCOCC1	-0.1%
COC(=O)C1=C(C)Nc2ncnn2C1c1ccco1 (centres undefined)	0.6%
CCOc1ccc(NC(=O)CCS(=O)(=O)c2cccc3nsnc23)cc1	-3.1%

Structure (SMILES)	inhibition
COc1cccc(Nc2nnc(SCC(=O)N3CC(C)OC(C)C3)s2)c1 (centres undefined)	-0.3%
O=C1NC(c2ccncc2)Nc2sc3c(c21)CCCC3 (centres undefined)	0.8%
COc1ccc(C2/C(=C(/O)c3ccccc3)C(=O)C(=O)N2c2ncccn2)cc1OC (centres undefined)	-2.7%
CCOc1ccc(OCC)c(NC(=O)C2CCN(S(=O)(=O)c3c(C)noc3C)CC2)c1	30.8% (active)
C/C(=C(\C#N)C(=O)NCCCN1CCOCC1)N(C)C	-7.6%
CCCSc1nc2c(c(=O)[nH]c(=O)n2C)n1CCc1ccccc1	0.6%
Cc1cccc(C2c3c(n(C)c(=O)n(C)c3=O)N=C3c4ccccc4C(=O)C32)c1 (centres undefined)	-4.5%
Cn1c(CNC(=O)C(C)(C)C)nc2ccccc21	-0.3%
Cc1cccc(N2C(=O)SC(N(CC(=O)O)c3cccc(C)c3)C2=O)c1 (centres undefined)	0.6%
Cc1nc2ncnn2c(C)c1CCC(=O)N1CCN(C(=O)c2ccco2)CC1	-3.3%
Brc1cnc(N2CCCC2)nc1N1CCCCC1	0.1%
C[N+](C)(C)CCOP(=O)([O-])OC[C@H](O)CO	5.6%
N#CCCN1CCN(S(=O)(=O)c2ccc(S(=O)(=O)N3CCCC3)cc2)CC1	1.9%
COC(=O)c1ccc(CN(c2ccccc2OC)S(=O)(=O)c2cccs2)o1	-4.4%
COc1ccc(NC(C)=O)cc1NC(=O)CN1CCN(c2ccccn2)CC1	-0.9%
CC1C=CCC2C(=O)N(c3cccc(C(=O)N4CCCCCC4)c3)C(=O)C12 (centres undefined)	-6.5%
CCN1CCN(Cc2c(O)ccc3c(=O)c(-c4ccc(OC)c(OC)c4)c(C(F)(F)F)oc23)CC1	-3.1%
COC(=O)C1=C(C)OC(N)=C(C#N)C1c1cc(OC)ccc1OC (centres undefined)	5.9%
CC(=O)N(CC1CCCO1)C1(C(=O)NC2CCCC2)CCCCC1 (centres undefined)	4%
CCN(CCCNC(=O)C1CCN(S(=O)(=O)c2cnc[nH]2)CC1)c1ccccc1	-1.3%
CCN1C(=O)/C(=C2/Sc3ccccc3N2CCCS(=O)(=O)O)SC1=S	5.6%
COc1cccc(-c2nc3n(n2)C(c2ccccc2Cl)C(C(N)=O)=C(C)N3)c1 (centres undefined)	-2.8%

From PubChem BioAssay AID441 (NMMLSC, 2006)
